# Results from PubChem BioAssay.
# Inconclusive results are not listed. The source made the active and inactive calls.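 How the source made its calls, unless noted: active means normalized viability below 100% at a tested concentration; inactive means the rest.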
# What was measured:
# [1] = growth inhibition of DIPG glioma cells, dose response, cell-based, SU-DIPG-XVII, MIPE5.0, CellTiter-Glo, qHTS (AID 1347060; cut-off not given, nearly all actives have AC50 up to about 26 µM;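 further: cells exposed to compound for 48 hours before viability readout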); conditions: SU-DIPG-XVII viability, CellTiter-Glo ATP luminescence
# [2] = growth inhibition of DIPG glioma cells, dose response, cell-based, SU-DIPG-XIII, MIPE4.0, CellTiter-Glo, qHTS (AID 1347061; cut-off not given, nearly all actives have AC50 up to about 37 µM;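 further: cells exposed to compound for 48 hours before readout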); conditions: SU-DIPG-XIII viability, CellTiter-Glo ATP luminescence
# [3] = growth inhibition of DIPG glioma cells, dose response, cell-based, JHH-DIPG-1, MIPE4.0, CellTiter-Glo, qHTS (AID 1347062; cut-off not given, nearly all actives have AC50 up to about 27 µM;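 further: cells exposed to compound for two days before readout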); conditions: JHH-DIPG-1 viability, CellTiter-Glo ATP luminescence
# [4] = growth inhibition of DIPG glioma cells, dose response, cell-based, SU-DIPG-IV, MIPE4.0, CellTiter-Glo, qHTS (AID 1347063; cut-off not given, nearly all actives have AC50 up to about 30 µM;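 further: compound exposure lasted 48 hours before the viability readout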); conditions: SU-DIPG-IV viability, CellTiter-Glo ATP luminescence
# [5] = growth inhibition of DIPG glioma cells, dose response, cell-based, SU-DIPG-XIII, MIPE5.0, CellTiter-Glo, qHTS (AID 1347064; cut-off not given, nearly all actives have AC50 up to about 23 µM;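 further: cells exposed to compound for 48 hours before the viability read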); conditions: SU-DIPG-XIII viability, CellTiter-Glo ATP luminescence
# [6] = viability loss in pontine glioma line – cell-based, SU-DIPG-XXV, MIPE5.0, CellTiter-Glo, qHTS, dose response (AID 1347065; cut-off not given, nearly all actives have AC50 up to about 26 µM;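 further: cells exposed to compound for 48 hours before ATP readout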); conditions: CellTiter-Glo ATP luminescence
# [7] = SU-DIPG-VI glioma cell viability, MIPE4.0 library, CellTiter-Glo luminescence, qHTS (AID 1347066; cut-off not given, nearly all actives have AC50 up to about 30 µM;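 further: cells exposed to compound for 48 hours before readout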); conditions: CellTiter-Glo ATP luminescence
# [8] = JHH-DIPG-1 glioma cell viability, MIPE5.0 library, CellTiter-Glo luminescence, qHTS (AID 1347067; cut-off not given, nearly all actives have AC50 up to about 26 µM;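 further: cells exposed to compound for 48 hours before readout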); conditions: JHH-DIPG-1 glioma viability, CellTiter-Glo ATP luminescence
# [9] = modifiers of HSF1 nuclear foci, imaging, Selleck Cancer Library (AID 1347162; in the data active means plate-normalised HSF1 focus index below about 0.46); conditions: human cells, at 10 µM; SSMD: measured here: HSF1 foci SSMD mean; cell count: measured here: cell number; plate-normalised HSF1 focus index: stronger effect = lower value
# [10] = ovarian cancer cell viability with rucaparib, profiling panel, oncology-focused library, rucaparib conditional (AID 1508598); conditions: patient-derived ovarian cancer cells, CellTiter-Glo viability, 144 h, stronger effect = lower value
# [11] = LFS_MB_P medulloblastoma growth inhibition, cell-based, chromothripsis tumors, cisplatin or BGB combos (AID 1671449; in the data active means inhibition above about 80%;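 further: cells exposed for 96 hours; 0% = vehicle DMSO and 100% = killing by high DMSO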); conditions: LFS_MB_P medulloblastoma cells
# [12] = HDN33 neuroblastoma growth inhibition, cell-based, chromothripsis tumors, cisplatin or BGB combos (AID 1671450; in the data active means inhibition above about 80%;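 further: cells exposed to compound for four days; 0% = vehicle DMSO and 100% = cell killing by high DMSO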); conditions: HDN33 neuroblastoma cells, stronger effect = higher value
# [13] = ICB984 medulloblastoma cell growth inhibition, synergistic combos for chromothripsis tumors, cisplatin or BGB combos (AID 1671451; call rule not given here;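 further: cells exposed for 96 hours before readout; 0% = vehicle DMSO and 100% = killing by high DMSO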); conditions: ICB984 medulloblastoma cells, drug combinations, stronger effect = higher value
# [14] = HTB85 osteosarcoma cell growth inhibition, synergistic combos for chromothripsis tumors, BGB or cisplatin IC20 combos (AID 1671453; in the data active means inhibition above about 80%;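 further: cells exposed for 96 hours before readout; 0% = vehicle DMSO and 100% = high DMSO killing control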); conditions: HTB85 osteosarcoma cells, drug combinations, stronger effect = higher value
# [15] = MDA-MB-436 breast carcinoma cell growth inhibition, synergistic combos for chromothripsis tumors, BGB or cisplatin combos (AID 1671458; call rule not given here;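 further: cells exposed for 96 hours; 0% = vehicle DMSO and 100% = killing by high DMSO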); conditions: MDA-MB-436 breast carcinoma growth inhibition, drug combinations, stronger effect = higher value
# [16] = growth inhibition of BT084 medulloblastoma cells, cell-based, ICGC_MB145, cisplatin and BGB IC40 combos (AID 1671461; in the data active means inhibition above about 80%;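 further: cells exposed to drugs for 96 hours; 0% = vehicle DMSO and 100% = high DMSO full killing control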); conditions: drug combinations, stronger effect = higher value
# [17] = growth inhibition of RCMB18 medulloblastoma cells, cell-based, cisplatin and BGB IC40 combos (AID 1671462; in the data active means inhibition above about 80%;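 further: cells exposed to compound for four days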); conditions: stronger effect = higher value
# [18] = SU-DIPG-XXV glioma cell viability, MIPE5.0 library, qHTS (AID 1347068; cut-off not given, nearly all actives have IC50 up to about 30 µM)
# [19] = sensitizers of A549 cells to miR-34 induction, primary screen, imaging, A549 dox-inducible miR-34, nuclei and caspase counts (AID 1347080;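 active means compounds whose cell count with miR-34 switched on is under 0.7 times the count with it off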); conditions: A549 miR-34 inducible, Hoechst nuclei count, 48 h
# [20] = survival rescue of mitochondrial mutant cells in low glucose, primary screen, MELAS cybrids, Rieske KO mouse fibroblasts, CellTiter-Glo (AID 1508586;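 active means mean z-score across replicates of 1.96 or higher in either the MELAS or the Rieske mutant cell line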;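 further: z relative to plate mean and SD of compound and empty wells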)
structure (smiles),measurement,setting,value
O=C(/C=C/c1cccc(S(=O)(=O)Nc2ccccc2)c1)NO,AC50,[1],2.09 µM (active)
same,AC50,[2],15.2 µM (active)
same,AC50,[3],7.62 µM (active)
same,AC50,[4],3.4 µM (active)
same,AC50,[5],0.661 µM (active)
same,AC50,[6],0.742 µM (active)
same,AC50,[7],3.82 µM (active)
same,AC50,[8],0.742 µM (active)
same,SSMD,[9],-3.23
same,cell count,[9],7740
same,plate-normalised HSF1 focus index,[9],0.885 (inactive)
same,viability,"[10]; at 0.000305 µM, OCI-C5x cells, with rucaparib 10 µM, 100% = cells with rucaparib alone",104% (inactive)
same,viability,"[10]; at 0.000305 µM, OCI-C5x cells, without rucaparib",114% (inactive)
same,viability,"[10]; at 0.000305 µM, OCI-P5x cells, with rucaparib 20 µM, 100% = cells with rucaparib alone",106% (inactive)
same,viability,"[10]; at 0.000305 µM, OCI-P5x cells, without rucaparib",94% (active)
same,viability,"[10]; at 0.00122 µM, OCI-C5x cells, with rucaparib 10 µM, 100% = cells with rucaparib alone",98.8% (active)
same,viability,"[10]; at 0.00122 µM, OCI-C5x cells, without rucaparib",117% (inactive)
same,viability,"[10]; at 0.00122 µM, OCI-P5x cells, with rucaparib 20 µM, 100% = cells with rucaparib alone",113% (inactive)
same,viability,"[10]; at 0.00122 µM, OCI-P5x cells, without rucaparib",100% (inactive)
same,viability,"[10]; at 0.00488 µM, OCI-C5x cells, with rucaparib 10 µM, 100% = cells with rucaparib alone",114% (inactive)
same,viability,"[10]; at 0.00488 µM, OCI-C5x cells, without rucaparib",117% (inactive)
same,viability,"[10]; at 0.00488 µM, OCI-P5x cells, with rucaparib 20 µM, 100% = cells with rucaparib alone",101% (inactive)
same,viability,"[10]; at 0.00488 µM, OCI-P5x cells, without rucaparib",95% (active)
same,viability,"[10]; at 0.0195 µM, OCI-C5x cells, with rucaparib 10 µM, 100% = cells with rucaparib alone",104% (inactive)
same,viability,"[10]; at 0.0195 µM, OCI-C5x cells, without rucaparib",119% (inactive)
same,viability,"[10]; at 0.0195 µM, OCI-P5x cells, with rucaparib 20 µM, 100% = cells with rucaparib alone",90.8% (active)
same,viability,"[10]; at 0.0195 µM, OCI-P5x cells, without rucaparib",88.4% (active)
same,viability,"[10]; at 0.0781 µM, OCI-C5x cells, with rucaparib 10 µM, 100% = cells with rucaparib alone",97.6% (active)
same,viability,"[10]; at 0.0781 µM, OCI-C5x cells, without rucaparib",112% (inactive)
same,viability,"[10]; at 0.0781 µM, OCI-P5x cells, with rucaparib 20 µM, 100% = cells with rucaparib alone",77.4% (active)
same,viability,"[10]; at 0.0781 µM, OCI-P5x cells, without rucaparib",75.3% (active)
same,viability,"[10]; at 0.313 µM, OCI-C5x cells, with rucaparib 10 µM, 100% = cells with rucaparib alone",77% (active)
same,viability,"[10]; at 0.313 µM, OCI-C5x cells, without rucaparib",75.9% (active)
same,viability,"[10]; at 0.313 µM, OCI-P5x cells, with rucaparib 20 µM, 100% = cells with rucaparib alone",43.7% (active)
same,viability,"[10]; at 0.313 µM, OCI-P5x cells, without rucaparib",63.5% (active)
same,viability,"[10]; at 1.25 µM, OCI-C5x cells, with rucaparib 10 µM, 100% = cells with rucaparib alone",12.7% (active)
same,viability,"[10]; at 1.25 µM, OCI-C5x cells, without rucaparib",12.1% (active)
same,viability,"[10]; at 1.25 µM, OCI-P5x cells, with rucaparib 20 µM, 100% = cells with rucaparib alone",17.8% (active)
same,viability,"[10]; at 1.25 µM, OCI-P5x cells, without rucaparib",35.8% (active)
same,viability,"[10]; at 5 µM, OCI-C5x cells, with rucaparib 10 µM, 100% = cells with rucaparib alone",5.06% (active)
same,viability,"[10]; at 5 µM, OCI-C5x cells, without rucaparib",5.35% (active)
same,viability,"[10]; at 5 µM, OCI-P5x cells, with rucaparib 20 µM, 100% = cells with rucaparib alone",2.89% (active)
same,viability,"[10]; at 5 µM, OCI-P5x cells, without rucaparib",3.18% (active)
same,inhibition,"[11]; at 0.5 µM, stronger effect = higher value",40.5% (inactive)
same,inhibition,"[11]; measured here: combination with BGB IC20, at 0.005 µM",-0.936%
same,inhibition,"[11]; measured here: combination with BGB IC40, at 0.005 µM",-11.3%
same,inhibition,"[11]; measured here: combination with BGB IC40, at 0.05 µM",-18.3%
same,inhibition,"[11]; measured here: combination with cisplatin, at 0.5 µM, stronger effect = higher value",101%
same,inhibition,"[11]; measured here: combination with cisplatin, at 5 µM, stronger effect = higher value",112%
same,inhibition,"[12]; BGB combo, at 5 µM",99.6%
same,inhibition,[12]; at 0.5 µM,28.3% (inactive)
same,inhibition,"[12]; cisplatin combo, at 5 µM",99.8%
same,inhibition,"[12]; measured here: with BGB IC20 combination, at 0.5 µM",17.9%
same,inhibition,"[12]; measured here: with cisplatin IC20 combination, at 0.5 µM",21.7%
same,inhibition,"[12]; single agent, at 5 µM",99.8%
same,inhibition,"[13]; BGB IC20 combo, at 0.005 µM",18.9%
same,inhibition,"[13]; BGB IC40 combo, at 0.005 µM",36.1%
same,inhibition,"[13]; BGB IC40 combo, at 0.05 µM",94.9%
same,inhibition,[13]; at 0.5 µM,-22.2% (inactive)
same,inhibition,"[13]; cisplatin combo, at 0.05 µM",94.8%
same,inhibition,"[13]; cisplatin combo, at 0.5 µM",-34.3%
same,inhibition,"[13]; cisplatin combo, at 5 µM",-34.9%
same,inhibition,"[13]; measured here: 5 uM single agent, at 5 µM",-35.3%
same,inhibition,[14]; at 0.5 µM,34.5% (inactive)
same,inhibition,"[14]; measured here: with BGB IC20, at 0.5 µM",8.9%
same,inhibition,"[14]; measured here: with BGB IC20, at 5 µM",99.2%
same,inhibition,"[14]; measured here: with cisplatin IC20, at 0.5 µM",49.8%
same,inhibition,"[14]; measured here: with cisplatin IC20, at 5 µM",99.8%
same,inhibition,"[14]; single agent, at 5 µM",99.7%
same,inhibition,[15]; at 0.5 µM,33.7% (inactive)
same,inhibition,"[15]; measured here: BGB combination, at 0.5 µM",25.2%
same,inhibition,"[15]; measured here: BGB combination, at 5 µM",62%
same,inhibition,"[15]; measured here: cisplatin combination, at 0.5 µM",26.3%
same,inhibition,"[15]; measured here: cisplatin combination, at 5 µM",66.1%
same,inhibition,[16]; at 0.5 µM,38.7% (inactive)
same,inhibition,"[16]; cisplatin combination, at 0.5 µM",58.9%
same,inhibition,"[16]; cisplatin combination, at 5 µM",102%
same,inhibition,"[16]; measured here: BGB IC40 combination 0.05 uM, at 0.05 µM",14.1%
same,inhibition,"[16]; single agent, at 5 µM",108%
same,inhibition,[17]; at 0.5 µM,32.4% (inactive)
same,inhibition,"[17]; cisplatin combo, at 5 µM",91.3%
same,inhibition,"[17]; measured here: BGB IC40 combination, at 0.05 µM",-15.7%
same,inhibition,"[17]; measured here: combination with cisplatin, at 0.5 µM",51.1%
same,inhibition,"[17]; single agent, at 5 µM",92.7%
c1cncc(CN2CCC(n3ncc4c(N5CCOCC5)nc(-c5ccc6[nH]ccc6c5)nc43)CC2)c1,AC50,[1],7.42 µM (active)
same,AC50,[2],8.33 µM (active)
same,AC50,[3],14.8 µM (active)
same,AC50,[4],2.09 µM (active)
same,AC50,[5],16.6 µM (active)
same,AC50,[6],5.25 µM (active)
same,AC50,[8],20.9 µM (active)
same,outcome,[18],inactive
same,fold change,"[19]; stronger effect = lower value, cell number ratio, induced over uninduced",0.951 (inactive)
same,fold change,[19]; measured here: relative caspase fold change +Dox/-Dox,0.489
same,cell count,"[19]; measured here: total cells with miR-34 induction, stronger effect = lower value",2980
same,cell count,[19]; measured here: total cells without miR-34 induction,3130
same,z-score,"[20]; MELAS cybrid survival, CellTiter-Glo 48 h, stronger effect = higher value",4.98 (active)
same,z-score,"[20]; Rieske KO mouse fibroblast survival, CellTiter-Glo 72 h",-1.65
